Assay results reported in publication PMC11062922 (Nature Chemical Biology, 2023).
Read-outs that look alike come from different tables or passages of the source.

Experiments:
Set-up in all cases: species or system human, MV4-11 + K-562 + COLO205 + SK-N-BE2 + OVCAR-8
ACVR2B = details: read-out: apparent Kd, n = 1
DJA1 = tested on: T1, DJA1; details: read-out: apparent Kd; compound concentrations: 100 nM and 1000 nM (sheet 'Samples'), CATDS: 0.27071673816178898; n = 1
T1 construct: gene DNAJA1

PIK3CD = details: read-out: apparent Kd; compound concentrations: 100 nM and 1000 nM (sheet 'Samples'), CATDS: 0.64872041714686801; n = 1
ACVR1B = details: read-out: apparent Kd; compound concentrations:100 nM and 1000 nM (sheet 'Samples'); n = 1
PKN3 = details: read-out: apparent Kd; compound concentrations:100 nM and 1000 nM (sheet 'Samples'); n = 1
PRKD2 = details: read-out: apparent Kd; compound concentrations:100 nM and 1000 nM (sheet 'Samples'); n = 1
PRKD3 = details: read-out: apparent Kd; compound concentrations:100 nM and 1000 nM (sheet 'Samples'); n = 1
ACVR1 = details: read-out: apparent Kd; compound concentrations:100 nM and 1000 nM (sheet 'Samples'); n = 1
BMPR1A = details: read-out: apparent Kd; compound concentrations:100 nM and 1000 nM (sheet 'Samples'); n = 1
CDK6 = details: read-out: apparent Kd; compound concentrations:100 nM and 1000 nM (sheet 'Samples'); n = 1
MAP2K2 = details: read-out: apparent Kd; compound concentrations:100 nM and 1000 nM (sheet 'Samples'); n = 1
MAP2K5 = details: read-out: apparent Kd; compound concentrations:100 nM and 1000 nM (sheet 'Samples'); n = 1
NNT = details: read-out: apparent Kd; compound concentrations:100 nM and 1000 nM (sheet 'Samples'); n = 1
NQO1 = details: read-out: apparent Kd; compound concentrations:100 nM and 1000 nM (sheet 'Samples'); n = 1
PDGFRB = details: read-out: apparent Kd, n = 1
PRKCI = details: read-out: apparent Kd; compound concentrations:100 nM and 1000 nM (sheet 'Samples'); n = 1
PRKCZ = details: read-out: apparent Kd; compound concentrations:100 nM and 1000 nM (sheet 'Samples'); n = 1
PTK6 = details: read-out: apparent Kd; compound concentrations:100 nM and 1000 nM (sheet 'Samples'); n = 1
RIOK2 = details: read-out: apparent Kd; compound concentrations:100 nM and 1000 nM (sheet 'Samples'); n = 1
RIPK2 = details: read-out: apparent Kd; compound concentrations:100 nM and 1000 nM (sheet 'Samples'); n = 1
TESK2 = details: read-out: apparent Kd; compound concentrations:100 nM and 1000 nM (sheet 'Samples'); n = 1
TNIK = details: read-out: apparent Kd; compound concentrations:100 nM and 1000 nM (sheet 'Samples'); n = 1
TP53RK = details: read-out: apparent Kd; compound concentrations:100 nM and 1000 nM (sheet 'Samples'); n = 1
CDK9 = details: read-out: apparent Kd; compound concentrations:100 nM and 1000 nM (sheet 'Samples'); n = 1
CSNK2A1;CSNK2A3 = details: read-out: apparent Kd; compound concentrations:100 nM and 1000 nM (sheet 'Samples'); n = 1
CSNK2A2 = details: read-out: apparent Kd; compound concentrations:100 nM and 1000 nM (sheet 'Samples'); n = 1
ERBB3 = details: read-out: apparent Kd; compound concentrations:100 nM and 1000 nM (sheet 'Samples'); n = 1
FLT3 = details: read-out: apparent Kd, n = 1
GSK3A = details: read-out: apparent Kd; compound concentrations:100 nM and 1000 nM (sheet 'Samples'); n = 1
GSK3B = details: read-out: apparent Kd; compound concentrations:100 nM and 1000 nM (sheet 'Samples'); n = 1
ICK = details: read-out: apparent Kd; compound concentrations:100 nM and 1000 nM (sheet 'Samples'); n = 1
NLK = details: read-out: apparent Kd; compound concentrations:100 nM and 1000 nM (sheet 'Samples'); n = 1
PIM2 = details: read-out: apparent Kd; compound concentrations:100 nM and 1000 nM (sheet 'Samples'); n = 1
TAOK1 = details: read-out: apparent Kd; compound concentrations:100 nM and 1000 nM (sheet 'Samples'); n = 1
FLT4 = details: read-out: apparent Kd; compound concentrations: 100 nM and 1000 nM (sheet 'Samples'), CATDS: 0.63854178875025103; n = 1
[1] = compound concentrations:100 nM and 1000 nM (sheet 'Samples')

Fc1cc(Cl)ccc1Nc1ccnc2cc(I)ccc12 [GW551191X] showed a potency estimated from few doses (ACVR2B; compound concentrations: 100 nM and 1000 nM (sheet 'Samples'), CATDS: 0.26563205076169) of 1340 nM, a potency estimated from few doses (DJA1) of 1260 nM and a potency estimated from few doses (PIK3CD) of 203 nM.

COc1ccc2nc(-c3cccc(C)n3)nc(Nc3ccncc3)c2c1 [GSK204919_KCGS] gave a potency estimated from few doses (ACVR1B) of 61.3 nM, a potency estimated from few doses (PKN3) of 647 nM and a potency estimated from few doses (PRKD2) of 12.6 nM. For the same compound, the potency estimated from few doses (PRKD3) was 8.21 nM.

Work on Cc1cc(O)cc(C)c1/C=C/c1cncc(C(N)=O)c1 [GW435821X_KCGS] yielded a potency estimated from few doses (ACVR1) of 107 nM, a potency estimated from few doses (ACVR2B; [1]) of 26.5 nM and a potency estimated from few doses (BMPR1A) of 1200 nM. For the same compound, the potency estimated from few doses (CDK6) was 120 nM, the potency estimated from few doses (MAP2K2) was 179 nM and the potency estimated from few doses (MAP2K5) was 2600 nM. It also gave a potency estimated from few doses (NNT) of 2010 nM, a potency estimated from few doses (NQO1) of 1150 nM and a potency estimated from few doses (PDGFRB; [1]) of 1570 nM. The potency estimated from few doses (PRKCI) was 2300 nM, the potency estimated from few doses (PRKCZ) was 1470 nM and the potency estimated from few doses (PTK6) was 1460 nM. The potency estimated from few doses (RIOK2) was 2280 nM, the potency estimated from few doses (RIPK2) was 96.7 nM and the potency estimated from few doses (TESK2) was 1250 nM. It also gave a potency estimated from few doses (TNIK) of 2400 nM and a potency estimated from few doses (TP53RK) of 1440 nM.

Compound O=C(Nc1n[nH]c2nc(-c3ccc(O)cc3)ccc12)C1CC1 [SB-710363] has a potency estimated from few doses (ACVR1) of 1210 nM, a potency estimated from few doses (CDK9) of 2300 nM and a potency estimated from few doses (CSNK2A1;CSNK2A3) of 2320 nM. For the same compound, the potency estimated from few doses (CSNK2A2) was 1270 nM, the potency estimated from few doses (ERBB3) was 1710 nM and the potency estimated from few doses (FLT3; [1]) was 1530 nM. The potency estimated from few doses (GSK3A) was 61.7 nM, the potency estimated from few doses (GSK3B) was 147 nM and the potency estimated from few doses (ICK) was 1130 nM. For the same compound, the potency estimated from few doses (NLK) was 1440 nM, the potency estimated from few doses (PIM2) was 1330 nM and the potency estimated from few doses (TAOK1) was 1130 nM. It also gave a potency estimated from few doses (TNIK) of 1630 nM.

CC(=O)Nc1ccc(COc2ccc(Nc3ccnc4cc(-c5ccccn5)ccc34)cc2)cc1.Cl [GW440148A] showed a potency estimated from few doses (ACVR2B; compound concentrations: 100 nM and 1000 nM (sheet 'Samples'), CATDS: 0.26489055890019297) of 482 nM, a potency estimated from few doses (FLT3; compound concentrations: 100 nM and 1000 nM (sheet 'Samples'), CATDS: 0.189547770315381) of 1250 nM and a potency estimated from few doses (FLT4) of 88.5 nM. It also gave a potency estimated from few doses (PDGFRB; compound concentrations: 100 nM and 1000 nM (sheet 'Samples'), CATDS: 0.185767501667575) of 1340 nM.
